# Bioassay records: PubChem, National Center for Advancing Translational Sciences (NCATS)
# An excerpt weighted towards active compounds, which were near 6.5% of everything screened.
# VACV Venus inh: inhibitors of vaccinia virus (Venus reporter). Vaccinia virus Venus reporter expression, fluorescence. Potency, µM (top dose mostly 36.5 µM), inactives show at the top dose activity change, negative = inhibition, hits mostly inhibitors. hit rate 0.46% among 330,000. AID 720580; calls by dose curve; tested in A549 cells; note: potency is the fitted concentration of half-maximal effect; nearly all actives have a fitted effect of over 30% in size
# HCMV antiviral: blocks human cytomegalovirus replication; HFF cells, HCMV-luciferase reporter, 72 h; hits give low values; activity change, negative = inhibition, % at 57.5 µM; hit rate 4.5% among 410,000; AID 1259415; in the data active = activity change below about -60%; inconclusive = no clear call, values can overlap the other calls; inactive = above about -39%
#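 Compounds were evaluated in HFFs infected with an HCMV luciferase reporter virus (MOI 1 PFU/cell). Luciferase in lysates collected 72 h post infection served as the replication measure.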
# LASV entry inh: Lassa virus entry inhibition. AID 540256. hit rate 1.2% among 300,000. Potency, µM (doses to about 37.9 µM), inactives show at the highest dose activity change, negative = inhibition, hits mostly inhibitors. Lassa virus pseudotype entry inhibition, cell reporter; calls by dose curve; tested in HEK293 cells; note: potency is the fitted concentration of half-maximal effect; nearly all actives have a fitted effect of over 50% in size
# Vaccinia mCherry: vaccinia inhibition (mCherry reporter); Vaccinia virus mCherry reporter infection, fluorescence; Potency, µM (series often up to 36.5 µM), without a hit: top-dose activity change, negative = inhibition, most hits filed as inhibitors; AID 720579; hit rate 0.63% among 310,000; calls by dose curve; tested in A549 cells; note: potency is the fitted concentration of half-maximal effect; nearly all actives have a fitted effect of over 35% in size
# FMDV inh: antivirals against foot and mouth disease virus | FMDV antiviral cell-based qHTS | Potency, µM (series often up to 57.9 µM), inactives show at the highest dose activity change, negative = inhibition, usual class: inhibitors | hit rate 1.2% among 410,000 | AID 1159524; calls by dose curve; tested in HEK293T cells; note: read-out not given here; potency is the fitted concentration of half-maximal effect; nearly all actives have a fitted effect of over 45% in size
# Marburg entry inh: Marburg virus entry inhibition; Marburg virus pseudotyped entry inhibition, cell reporter; Potency, µM (titrated, usually from 37.8 µM), inactives show top-dose activity change, negative = inhibition, hits mostly inhibitors; hit rate 1.8% among 300,000; calls by dose curve; tested in HEK293 cells; note: potency is the fitted concentration of half-maximal effect
# * hit, by the source's call; i = inactive; ? = inconclusive; nt = not tested or not shown; ! = not confirmed by another sample; [ ] = remark or other dose. % is set by controls: 0 for no effect and ±100 for the full control effect.
SMILES,VACV Venus inh,HCMV antiviral,LASV entry inh,Vaccinia mCherry,FMDV inh,Marburg entry inh
CCCC(=O)OC[C@H]1CN(C2CCCC2)S(=O)(=O)c2c(Oc3ccc(C(C)(C)C)cc3)cccc2O1,nt,4.4,nt,nt,nt,nt
O=C(C[N+]12CN3CN(CN(C3)C1)C2)c1ccc(-c2ccccc2)cc1,-10.3%,nt,nt,i,nt,nt
COC(=O)CN1C(=O)CSc2ccc(S(=O)(=O)Nc3ccc(F)c(Cl)c3)cc21,-3.8%,-6.6,-7.6%[46.1 µM],-8.4%,59.4%,nt
Fc1ccccc1-c1csc(=Nc2cccnc2)n1CCCn1ccnc1,-21.4%,-90.2*,-25.2%,-10.0%,?,?
CCCOc1ccc(F)cc1-c1cc(C(=O)Nc2cc(OC)ccc2OC)[nH]n1,-15.2%,-80.5*,nt,i,-12.2%,nt
COc1ccccc1NC(=O)NCCCl,10µM*,50.3,24.7%,10µM*,16.8%,-2.9%
CC[C@@]1(c2cccc(C)c2)C(=O)N(C(=O)OC)N1C(=O)OC,?,73.7,nt,?,-20.5%,nt
O=C1CCSC2(C(=O)N(Cc3ccc(F)cc3)c3ccccc32)N1c1ccc(F)c(F)c1 (stereo not given),-20.1%,0.0,15.4%[46.1 µM],-24.7%,-18.0%,nt
Cc1cc(Cl)ccc1OCC(=O)Nc1ccccc1N1CCOCC1,-27.3%,?,8.91µM*,-24.0%,28.2µM*,?
COc1cc(C2c3cc4c(c(O)c3CC3COC(=O)C32)OCO4)cc(OC)c1OC (stereo not given),?,-83.4*,?,?,-21.7%,?
Cn1c(-n2cccc2)c(-c2c(-c3ccc(F)cc3)[nH]c3c2c(=O)n(C)c(=O)n3C)c(=O)n(C)c1=O,-6.2%,26.5,15.5%[46.1 µM],i,-15.1%,8.8%[46.1 µM]
Cc1ccc(C[C@H]2CC(=O)N(c3ccc4c(c3)OCCO4)C2=O)cc1,nt,nt,nt,nt,nt,10.6%[46.1 µM]
Cc1cccc(C)c1Nc1ncnc(N)c1[N+](=O)[O-],-2.7%,-23.2,3.7%,-10.1%,-17.3%,16.3%
CN(C(=O)COC(=O)/C=C/c1cccc([N+](=O)[O-])c1)C1CCS(=O)(=O)C1 (stereo not given),2.82µM*,-32.1,-12.5%,1.78µM*,-12.8%,3.55µM*
O=C(COC(=O)c1c[nH]c2ccccc12)Nc1ccccc1,-10.8%,-6.9,8.4%,-17.1%,-7.4%,-14.4%
CCC(C(=O)NCC1CCCO1)N(Cc1ccccc1)C(=O)CNS(=O)(=O)c1ccccc1 (stereo not given),-0.8%,-35.2,-14.3%,0.9%,-1.7%,-4.1%[46.1 µM]
CCOc1ccccc1C(=O)NCc1ccc2c(c1)CCN2C(=O)c1ccccc1,-24.0%,-77.8*,?,?,-28.1%,nt
COc1ccc(-c2cc(=O)c3cc(OC)ccc3o2)cc1,-4.2%,9.2,nt,-1.5%,34.2%,nt
CCN1C(=O)S/C(=C/c2ccc(Sc3nc4ccccc4[nH]3)o2)C1=O,-23.1%,-65.3*,?,-28.7%,15.8µM*,?
CN(Cc1ccccc1)c1nc(N)c([N+](=O)[O-])c(NCc2ccccc2)n1,-29.6%,?,?,?,35.5µM*,?
CCCN(CCC)CCc1ccc(O)c(O)c1,-3.6%,nt,23.6%,-14.5%,-9.4%,1µM*!
CC1(C(=O)Nc2ccc(Cl)c(Cl)c2)CCN1Cc1ccccc1OC(F)F (stereo not given),-24.1%,121.8,nt,i,31.6µM*,nt
Cc1ccc(CNC(=O)c2nn(-c3ccc(Cl)cc3)nc2CO)cc1,0.0%,10.2,?,3.2%,-14.0%,-4.7%[46.1 µM]
Cc1ccc(CN(Cc2cc3cc(C)ccc3[nH]c2=O)Cc2nnnn2Cc2ccccc2)cc1,-15.6%,nt,nt,-4.7%,nt,nt
O=C(c1ccc2c(=O)n(-c3ccccc3)c(=O)[nH]c2c1)N1CCCCC1,-12.7%,-66.0*,-18.8%,i,nt,-18.5%
SMILES,VACV Venus inh,HCMV antiviral,LASV entry inh,Vaccinia mCherry,FMDV inh,Marburg entry inh
COc1ccccc1NC(=O)CSc1nncn2c1cc1sccc12,-29.5%,?,10.0%[46.1 µM],?,-14.8%,nt
COc1ccc(OC)c(Nc2nc(-c3sc(NC(=O)C(C)(C)C)nc3C)cs2)c1,?,?,nt,?,-26.3%,nt
COc1ccc(Nc2cc3c(cn2)ncn3Cc2ccccc2)cn1,nt,8.0,nt,nt,nt,nt
CCCCCCOc1ccc(/C(C)=N/NC2=NCCN2)cc1,nt,-96.2*,nt,nt,-17.7%,nt
CN1Cc2sccc2C(c2ccc(O)c(O)c2)C1 (stereo not given),nt,nt,-8.4%,nt,nt,16.2%
Cc1cccc(Nc2nnc(-c3ccc(N4CCOCC4)c([N+](=O)[O-])c3)c3ccccc23)c1,-27.1%,-67.8*,10µM*,-12.8%,-13.5%,2.24µM*
CCC(=O)c1c(NCCc2ccccc2)cc(C)oc1=O,nt,-98.2*,0.6%,nt,-18.4%,0.8%
CCCS(=O)(=O)N1CC(=O)N(c2cccc(F)c2)C(C)(C(=O)NC2CCCCCC2)C1 (stereo not given),-5.0%,0.0,17.1%[46.1 µM],-11.6%,4.1%,nt
C=CCc1ccccc1OCC(O)CN1CCN(c2ccccc2OC)CC1 (stereo not given),-12.7%,-64.1*!,?,?,?,?
COc1ccc(C(=O)Nc2nc3n(n2)C(c2ccc(Cl)cc2)C=C(c2ccccc2)N3)cc1OC (stereo not given),-11.7%,-38.9,-18.7%[46.1 µM],-5.7%,?,?
CCOC(=O)c1ccc(S(=O)(=O)N2CCN(c3nc(-c4ccccc4)nc4ccccc34)CC2)cc1,-15.3%,nt,nt,-7.3%,nt,nt
CCn1cc(C(=O)NC[C@H]2CCCO2)c(=O)c2cc(F)c(N3CCN(C)CC3)cc21,nt,nt,nt,nt,nt,-20.7%
COc1cccc2c1C(CO)N1C(C#N)C3CC(C(=O)O)C(C1C2)N3C (stereo not given),?,-76.9*,nt,?,-22.0%,nt
CC(C)NC[C@H](O)COc1cccc2ccccc12,-16.1%,34.1,1.1%,-8.0%,-21.1%,14.6µM*
O=C(CSc1nc(-c2ccccc2)c(-c2ccccc2)[nH]1)Nc1ccc2c(c1)OCO2,-27.4%,-68.4*,?,-27.0%,-18.2%,?
Brc1ccc(-c2csc(/N=C/N3CCCC3)n2)cc1,-27.0%,-23.2,?,-15.0%,-21.7%,8.91µM*
COc1ccc(C2CC(C(F)(F)F)n3nc(C(=O)NCc4c(C)nn(C)c4C)c(Cl)c3N2)cc1 (stereo not given),?,-86.0*,-38.1%,?,nt,10.3µM*
O=C(C[N+]12CN3CN(CN(C3)C1)C2)c1ccc(I)cc1,-18.0%,nt,nt,i,nt,nt
O=C1/C(=C/c2ccccc2)CCc2ccc(Cl)nc21,4.5%,-62.9*,?,-19.9%,35.5µM*,?
CCCc1cc(-c2[nH]ncc2-c2ccc3c(c2)OCCCO3)c(O)cc1O,nt,39.2,?,nt,14.1µM*,14.6µM*
C#Cc1ccccc1C[C@]1(C(=O)OC)C=C[C@H](C)[C@@H](c2ccccc2Br)N1C(=O)C(F)(F)F,nt,nt,nt,nt,nt,6.5%[14.2 µM]
CCC(c1nnnn1C1CCCC1)N(Cc1cccs1)Cc1cc2cc(C)ccc2[nH]c1=O (stereo not given),-21.6%,?,?,nt,0.0%,?
COc1cccc(CNC(=O)c2cc(-c3ccc(Cl)cc3)n[nH]2)c1,-5.8%,-13.6,17.6%[46.1 µM],-2.9%,-0.8%,nt
